The subject of one assay is WaGa. Nature of the assay: qHTS assay to identify novel small-molecules to repurpose for Merkel cell carcinoma treatment (AID 1296009). Further: on the % scale 0 is the no-effect control and ±100 the full control effect; nearly all actives have a fitted effect of over 60% in size. Conditions: MCC and control cell lines, CellTiter-Glo viability, 72 h; series mostly up to 46 µM. The method in brief:
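Dose-response viability screen; 72 hr exposure at 37 degree celsius; CellTiter-Glo added, 10 min room temperature, luminescence read; RLUs scaled between no-cell and DMSO wells.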
In general terms: Quantitative high-throughput screening tests each substance at several concentrations.

Another assay has as its system C33A. The experiment in a line: Primary qHTS to identify gynecologic anti-cancer compounds using libraries of approved drugs and bioactive compounds (AID 1345084). Further: on the % scale 0 is the no-effect control and ±100 the full control effect; nearly all actives have a fitted effect of over 55% in size. Conditions: Gynecologic cancer cell panel viability, ATPlite luminescence, 48 h; series mostly up to 57.5 µM. The method in brief: (§1)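 48 h compound exposure at 37 C, 5% CO2; five-point qHTS. ATPlite luminescence readout of cell ATP.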

In another assay the test system is CASKI. The assay is described as above. Conditions: Gynecologic cancer cell panel viability, ATPlite luminescence, 48 h; series mostly up to 57.5 µM. The gist of the method: as §1
(In general: Cellular ATP, detected with luciferase, serves as a proxy for viable cell number.)

The next assay concerns Es-2. The assay is described as above. The conditions noted are these: Gynecologic cancer cell panel viability, ATPlite luminescence, 48 h; series mostly up to 57.5 µM. The method in brief: as §1
A further assay has as its system HeLa. The description is as above. Conditions: Gynecologic cancer cell panel viability, ATPlite luminescence, 48 h; series mostly up to 57.5 µM. The method in brief: as §1
In the next assay the test system is Hek293T. Described as above. The conditions noted are these: Gynecologic cancer cell panel viability, ATPlite luminescence, 48 h, control line for the selectivity index; series mostly up to 57.5 µM. The method in brief:
as §1

The subject of a further assay is JEG-3. The assay is described as above. The conditions noted are these: Gynecologic cancer cell panel viability, ATPlite luminescence, 48 h; series mostly up to 57.5 µM. The method in brief: as §1
The next assay deals with OV90. Described as above. The conditions noted are these: Gynecologic cancer cell panel viability, ATPlite luminescence, 48 h; series mostly up to 57.5 µM. The method in brief: as §1
The next assay relates to PA-1. Described as above. The conditions noted are these: Gynecologic cancer cell panel viability, ATPlite luminescence, 48 h; series mostly up to 57.5 µM. The method in brief:
as §1

In another assay the test system is SKOV3. Described as above. The conditions noted are these: Gynecologic cancer cell panel viability, ATPlite luminescence, 48 h; series mostly up to 57.5 µM. The method in brief: as §1
The subject of a further assay is Tov-21-G. Described as above. The conditions noted are these: Gynecologic cancer cell panel viability, ATPlite luminescence, 48 h; series mostly up to 57.5 µM. The gist of the method: as §1
A further assay deals with Tov112D. The assay is described as above. The conditions noted are these: Gynecologic cancer cell panel viability, ATPlite luminescence, 48 h; series mostly up to 57.5 µM. The gist of the method: as §1
Another assay deals with astro. The experiment in a line: Drug repurposing screens with cells derived from glioblastoma tumor samples (AID 1345199). Further: nearly all actives have a fitted effect of over 40% in size. Further: potency means the concentration at half of the fitted maximal effect. On activity, negative = cell killing: on the % scale 0 is the no-effect control and ±100 the full control effect. Conditions: viability, ATP luminescence, 48 h; series mostly up to 45.9 µM. The gist of the method: (§2)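 Primary testing used CD133+ neurospheres from four GBM patients, seven concentrations, 48 h exposure and ATP-based viability; confirmation added three slower-growing patient lines.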

Experiment in assay [1]: as above
Conditions: GBM patient neurospheres viability, ATP luminescence, 48 h. The method in brief:
as §2

Assay [2] has as its target Nuclear receptor subfamily 1 group I member 2 (Rattus norvegicus) (UniProt Q9R1A7). Nature of the assay: qHTS assay for small molecule activators of the rat pregnane X receptor (rPXR) signaling pathway (AID 651751; call rule not given here; further: 0% is about no effect). The conditions noted are these: rPXR reporter cells, luciferase (One-Glo), 24 h.
Setting [3] is: at 45.9 µM (top of the series), tumour line B.
The mark [4] stands for this setting: at 45.9 µM (top of the series), tumour line D.
Setting [5] is: at 46.1 µM (top of the series), tumour line C.

Structures are written as SMILES. Values joined by “and” are separate entries in the source; they are usually repeats but may differ in a detail not shown here. Identical values can stand only once. Unmarked numbers belong to inactive results. Results filed as inconclusive are left out. Active and inactive are the calls of the source. Unless noted, the call rests on the fitted dose curve; in most records, active means well fitted curve in the direction sought with a large enough effect; inconclusive means small, poorly fitted or top-dose-only effect, or another doubt; inactive means no such curve, though single readings can be large; an effect the other way counts as inactive or inconclusive.

Chain of Nuclear receptor subfamily 1 group I member 2 (Rattus norvegicus) (Q9R1A7 whole entry, looked up): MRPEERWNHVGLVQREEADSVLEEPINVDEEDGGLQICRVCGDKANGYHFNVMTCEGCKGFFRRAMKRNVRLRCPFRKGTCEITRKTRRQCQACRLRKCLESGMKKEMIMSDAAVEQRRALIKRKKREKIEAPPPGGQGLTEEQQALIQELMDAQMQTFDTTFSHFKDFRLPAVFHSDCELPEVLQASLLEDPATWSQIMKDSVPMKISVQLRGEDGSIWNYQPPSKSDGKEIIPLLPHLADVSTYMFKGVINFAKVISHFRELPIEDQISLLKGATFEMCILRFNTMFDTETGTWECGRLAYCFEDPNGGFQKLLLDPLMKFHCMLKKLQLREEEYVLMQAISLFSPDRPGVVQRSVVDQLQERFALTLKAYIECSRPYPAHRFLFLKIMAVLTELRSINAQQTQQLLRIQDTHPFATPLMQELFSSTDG

For `C=CCc1cc(OC)c(O)c(C(=O)NCCO)c1`, the Potency result in the assay on WaGa, with C33A, in the assay with CASKI, in the assay with Es-2, in the assay on HeLa and in the assay on Hek293T was “inactive” each time. The Potency result in the assay on JEG-3, in the assay with OV90, in the assay with PA-1, in the assay with SKOV3, in the assay with Tov-21-G and with Tov112D was “inactive” in each case. Also, the Potency entry in the assay with astro is “inactive”.

Take `COC(=O)N[C@H](C(=O)N[C@@H](Cc1ccccc1)[C@@H](O)CN(Cc1ccc(-c2ccccn2)cc1)NC(=O)[C@@H](NC(=O)OC)C(C)(C)C)C(C)(C)C`: the Potency entry with WaGa, in the assay on C33A, with CASKI, in the assay with Es-2, with HeLa and in the assay on Hek293T was “inactive” in each case. In addition, the Potency entry in the assay on JEG-3, with OV90, with PA-1, in the assay on SKOV3, in the assay with Tov-21-G and in the assay with Tov112D was “inactive” each time. For the same compound, in the assay on astro, the Potency entry was “inactive”. Also, the activity, negative = cell killing in assay [1] (setting [3]) was -0.919%; in assay [1] (setting [4]), -29.7%; in assay [1] (setting [5]), 8.04%. The Potency in assay [1] (tumour line A) was 11.2 µM (active).

`c1cnc2cc3c(cc2n1)C1CNCC3C1`: the Potency result in the assay with WaGa, with C33A, with CASKI, in the assay with Es-2, with HeLa and in the assay on Hek293T was “inactive” each time. Further, the Potency entry in the assay with JEG-3, in the assay on OV90, in the assay with PA-1, with SKOV3, in the assay on Tov-21-G and in the assay with Tov112D was “inactive” throughout. The Potency result in the assay on astro was “inactive”. Further, the activity, negative = cell killing in assay [1] (at 99.2 µM (top of the series), tumour line C) is 7.09%; in [1] (at 108 µM (top of the series), tumour line A), -15.8%; in assay [1] (at 108 µM (top of the series), tumour line B), -8.07%; in assay [1] (at 108 µM (top of the series), tumour line D), -25.1%.

Turning to `C[Se]CCC(N)C(=O)O` (stereo unspecified), the Potency entry with WaGa and in the assay on astro was “inactive” throughout. In addition, the activity, negative = cell killing in assay [1] (setting [3]) was -7.06%; in assay [1] (setting [4]) it was 3.7%; in assay [1] (at 46 µM (top of the series), tumour line A), -13.2%; in [1] (setting [5]), 5.25%.

In the case of `Cc1cc(O)c2c(c1)C(=O)c1cc(O)cc(O)c1C2=O`, in the assay with WaGa, the Potency entry was “inactive”. Further, in assay [2], the max response was 1.52% and -0.614%.

For `CN1C(C(=O)Nc2ccccn2)=C(O)c2sccc2S1(=O)=O`, the Potency result with C33A, with CASKI, in the assay with Es-2, in the assay on HeLa, with Hek293T and with JEG-3 was “inactive” each time. In addition, the Potency result with OV90, in the assay on PA-1, in the assay with SKOV3, in the assay on Tov-21-G, in the assay on Tov112D and with astro was “inactive” in each case. Also, the activity, negative = cell killing was 2.25% in [1] (at 20 µM (top of the series), tumour line C); -11.7% in assay [1] (at 21.2 µM (top of the series), tumour line B); -11.3% in assay [1] (at 21.2 µM (top of the series), tumour line D).

Regarding `Cc1cccc(C)c1OCC(=O)N[C@@H](Cc1ccccc1)[C@@H](O)C[C@H](Cc1ccccc1)NC(=O)[C@H](C(C)C)N1CCCNC1=O`, the Potency entry in the assay on C33A, in the assay with CASKI, in the assay on Es-2, in the assay with HeLa, with Hek293T and with JEG-3 was “inactive” throughout. In addition, the Potency entry with OV90, with PA-1, in the assay with SKOV3, in the assay with Tov-21-G, in the assay with Tov112D and with astro was “inactive” in each case. In addition, the activity, negative = cell killing in [1] (setting [3]) was -15.7%; in [1] (setting [4]) it was -27.5%; in assay [1] (setting [5]), -29%. The Potency in assay [1] (tumour line A) was 10 µM (active).
